# “And” between values parts separate entries of the source, which are not always exact repeats. Equal entries are not always repeated. Results filed as inconclusive are left out. Entries that show only a call come without a potency. A number with no mark means an inactive call. The source made the active and inactive calls. Calls come from the whole dose curve; as a rule, active = well fitted curve in the direction sought with a large enough effect; inconclusive = small, poorly fitted or top-dose-only effect, or another doubt; inactive = no such curve, though single readings can be large; an effect the other way counts as inactive or inconclusive.
# Legend:
# [1] = Primary qHTS for inhibitors of nuclear receptor binding SET domain protein 2 (NSD2) in an isogenic RCH-ACV NSD2 p.E1099K mutant (9B) (AID 1645876); conditions: RCH-ACV NSD2 E1099K (9B) viability, CellTiter-Glo, 72 h; series mostly up to 44.9 µM
# [2] = Primary qHTS for inhibitors of nuclear receptor binding SET domain protein 2 (NSD2) in an RCH-ACV wild type WT cells (2C) (AID 1645877); conditions: RCH-ACV (leukaemia line) NSD2 WT (2C) viability, CellTiter-Glo, 72 h; series mostly up to 44.9 µM
# Note: nearly all actives have a fitted effect of over 70% in size.
# Potency is the fitted concentration of half-maximal effect.
smiles,measurement,setting,value
C/C1=C\C[C@H](O[C@@H]2O[C@H](CO)[C@@H](O)[C@H](O)[C@H]2O)/C(C)=C/[C@H]2OC(=O)[C@H](C)[C@@H]2CC1,Potency,[1],inactive
same,Potency,[2],inactive
C=C1CC23CCC4[C@@](C)(CCC[C@@]4(C)C(=O)O)C2CCC1C3 (some centres undefined),Potency,[1],inactive
same,Potency,[2],inactive
CC1=C(C)C(=O)OC(C(C)(O)C2CCC3C4CC=C5CC(OC6OC(COC7OC(CO)C(O)C(O)C7O)C(O)C(O)C6O)CC(O)C5(C)C4CCC32C)C1 (centres undefined),Potency,[1],inactive
same,Potency,[2],inactive
C/C=C(\C)C(=O)OC[C@H]1O[C@H](O[C@H]2O[C@H](CO)[C@@H](OC(=O)/C(C)=C/C)[C@H](O)[C@H]2O[C@@H]2O[C@H](CO)[C@@H](O)[C@H](O)[C@H]2O)[C@H](O[C@@H]2O[C@H](CO)[C@@H](O)[C@H](O)[C@H]2O)[C@@H](O)[C@@H]1O,outcome,[1],inactive [at 9.23 µM]
same,outcome,[2],inactive [at 9.23 µM]
C/C=C1/[C@H](O[C@@H]2O[C@H](CO)[C@@H](O)[C@H](O)[C@H]2O)OC=C(C(=O)OC)[C@H]1CC(=O)O[C@@H]1O[C@H](CO)[C@@H](O)[C@H](O)[C@H]1O,Potency,[1],inactive
same,Potency,[2],inactive
C[C@@H]1O[C@@H](O[C@H]2[C@H](O[C@H]3[C@H](O[C@H]4CC[C@@]5(C)C(CC[C@]6(C)C5CC=C5[C@@H]7CC(C)(C(=O)O)C[C@@H](O)[C@]7(C)CC[C@]56C)[C@@]4(C)CO)O[C@H](C(=O)O)[C@@H](O)[C@@H]3O)O[C@H](CO)[C@H](O)[C@@H]2O)[C@H](O)[C@H](O)[C@H]1O (some centres undefined),"activity change, negative = viability loss",[1],-4.48% [at 9.23 µM]
same,"activity change, negative = cell killing",[2],-5.72% [at 9.23 µM]
CC1=C2CC3OC3(C)CCC3OC3(C)CC2OC1=O (centres undefined),Potency,[1],inactive
same,Potency,[2],inactive
CC(C)[C@H]1CCC(CO)=C[C@@H]1/C=C(\CO)C(=O)O,Potency,[1],inactive
same,Potency,[2],inactive
CC(CCC1(O)OC2CC3C4CCC5CC(O[C@@H]6O[C@H](CO)[C@@H](O)[C@H](O)[C@H]6O[C@@H]6OC[C@@H](O)[C@H](O)[C@H]6O)C(O)CC5(C)C4CCC3(C)C2C1C)CO[C@@H]1O[C@H](CO)[C@@H](O)[C@H](O)[C@H]1O (some centres undefined),outcome,[1],inactive [at 9.23 µM]
same,outcome,[2],inactive [at 9.23 µM]
C[C@@H]1C(=O)O[C@H]2CC34[C@H]5C[C@@H](C(C)(C)C)C36[C@@H](OC(=O)[C@@H]6O)OC4(C(=O)O5)[C@]21O (some centres undefined),Potency,[1],inactive
same,Potency,[2],inactive
C=C1CC[C@H]2[C@@](C)(CCC[C@@]2(C)C(=O)O)[C@@H]1CCC(C)CCO (some centres undefined),Potency,[1],inactive
same,Potency,[2],inactive
O=C(O[C@H]1[C@@H]2C=CO[C@@H](O[C@@H]3O[C@H](CO)[C@@H](O)[C@H](O)[C@H]3O)[C@@H]2[C@@]2(CO)O[C@@H]12)c1ccc(O)cc1,Potency,[1],inactive
same,Potency,[2],inactive
OC[C@H]1O[C@@H](OC(CCCCc2ccc(O)cc2)CCc2ccc(O)cc2)[C@H](O[C@@H]2OC[C@](O)(CO)[C@H]2O)[C@@H](O)[C@@H]1O (some centres undefined),Potency,[1],inactive
same,Potency,[2],inactive
C=C1C(OC(C)=O)C(=O)C2C(C)(C)C(OC(C)=O)CCC2(C)C1CC(OC(C)=O)/C(C)=C/COC(C)=O (centres undefined),Potency,[1],inactive
same,Potency,[2],inactive
CC12CC34C=CC(=O)C(C)(CCC(=O)O)C3C(CC1C4)O2 (centres undefined),Potency,[1],inactive
same,Potency,[2],inactive
C[C@@H]1CC[C@]2(C(=O)O)CC[C@]3(C)C(=CCC4[C@]5(C)C(CC[C@]43C)C(C)(C)[C@@H](O)[C@H](O)[C@@H]5O)C2[C@]1(C)O (some centres undefined),Potency,[1],inactive
same,Potency,[2],inactive
CC(=O)OCC1=C[C@H](O)[C@@H]2C(C(=O)O)=CO[C@@H](O[C@@H]3O[C@H](CO)[C@@H](O)[C@H](O)[C@H]3O)[C@H]12,Potency,[1],inactive
same,Potency,[2],inactive
CC(O)C(O)/C=C/C=C/C(=O)O[C@@H]1C=C2COC(=O)[C@]2(O)[C@@]2(C)CCCC(C)(C)C12 (some centres undefined),Potency,[1],inactive
same,Potency,[2],inactive
CCOc1cc2ncc(C#N)c(Nc3ccc(OCc4ccccn4)c(Cl)c3)c2cc1NC(=O)/C=C/CN(C)C,Potency,[1],282 nM (active) and 1.32 µM (active)
same,Potency,[2],282 nM (active) and 833 nM (active)
COc1c(OC2OC(CO)C(O)C(O)C2O)ccc(O)c1C(=O)OCc1ccccc1O[C@@H]1O[C@H](CO)[C@@H](O)[C@H](O)[C@H]1O (some centres undefined),Potency,[1],inactive
same,Potency,[2],inactive
C=CC1C(O[C@@H]2O[C@H](CO)[C@@H](O)[C@H](O)[C@H]2O)OC=C(C(=O)OC)C1CC(=O)O (some centres undefined),Potency,[1],inactive
same,Potency,[2],inactive
C=C1CCC2C(C)(CO[C@@H]3O[C@H](CO)[C@@H](O)[C@H](O)[C@H]3O)C(O)CCC2(C)C1C(=O)CC1=CCOC1=O (some centres undefined),Potency,[1],inactive
same,Potency,[2],inactive
O=C(OCc1cccc(O)c1O[C@@H]1O[C@H](CO)[C@@H](O)[C@H](O)[C@H]1O)C1(O)C(=O)C2C=CC1C1C=CC(=O)C(O)(C(=O)OCc3cccc(O)c3O[C@@H]3O[C@H](CO)[C@@H](O)[C@H](O)[C@H]3O)C21 (some centres undefined),"activity change, negative = viability loss",[1],-9.51% [at 9.23 µM]
same,"activity change, negative = cell killing",[2],-22.5% [at 9.23 µM]
CC(=O)OC1C=C(C(=O)O)C2(CO)CCC(C)C(C)(CCc3ccoc3)C2C1 (centres undefined),Potency,[1],inactive
same,Potency,[2],inactive
COc1ccc2c(c1)OC[C@]1(O)c3cc4c(cc3O[C@H]21)OCO4,Potency,[1],inactive
same,Potency,[2],inactive
CC(C)c1ccc(CC(=O)N2CCC[C@@H](c3cccc(OC(C)(C)C(=O)O)c3)C2)cc1,Potency,[1],inactive
same,Potency,[2],inactive
N#CC1C(=O)Nc2scc(-c3ccc(-c4ccccc4O)cc3)c2C1=O (centres undefined),Potency,[1],inactive
same,Potency,[2],inactive
CO[C@@]12CC3[C@@H]([C@@H](O)[C@@H](OC(C)=O)C4[C@](C)(COC(C)=O)CCC[C@]34C)[C@@H](C)C1=CC(=O)O2 (some centres undefined),Potency,[1],inactive
same,Potency,[2],inactive
C=C1C[C@]23C[C@H]1CC[C@H]2[C@]1(C)CCC[C@@]2(CO)C(=O)O[C@H]([C@H]21)[C@@H]3O,Potency,[1],inactive
same,Potency,[2],inactive
CC(/C=C/C1(O)C(C)(C)CC(O)CC1(C)O)OC1OC(CO)C(O)C(O)C1O (centres undefined),Potency,[1],inactive
same,Potency,[2],inactive
C[C@@]12C[C@]3(O)O[C@H](O1)[C@]1(COC(=O)c4ccccc4)[C@H]3C[C@@]12O[C@@H]1O[C@H](COC(=O)c2ccccc2)[C@@H](O)[C@H](O)[C@H]1O,Potency,[1],inactive
same,Potency,[2],inactive
COc1ccc(/C=C/C(=O)O[C@H]2[C@@H]3C=CO[C@@H](O[C@@H]4O[C@H](CO)[C@@H](O)[C@H](O)[C@H]4O)[C@@H]3[C@@]3(CO)O[C@@H]23)cc1O,Potency,[1],inactive
same,Potency,[2],inactive
COc1cc(/C=C/C(=O)OC[C@H]2O[C@H](O[C@]3(CO)O[C@H](CO)[C@@H](O)[C@@H]3O)[C@H](O)[C@@H](O)[C@@H]2O)cc(OC)c1O,Potency,[1],inactive
same,Potency,[2],inactive
CC1(C)CC2C(O)C3=C(CC(C)(O)C2C1)C(=O)OC3O (centres undefined),Potency,[1],inactive
same,Potency,[2],inactive
C=CC1(C)C=C2C(=O)CC3C(C)(C)CCCC3(C(=O)O)C2(O)CC1 (centres undefined),Potency,[1],inactive
same,Potency,[2],inactive
CC1CCC(=O)CC(O)C(O)CC(=O)O1 (centres undefined),Potency,[1],inactive
same,Potency,[2],inactive
CC1OC(OC2C(C)OC(OC3C(OC(=O)/C=C/c4ccc(O)cc4)C(CO)OC(OC4(COC(=O)/C=C/c5ccc(O)cc5)OC(CO)C(O)C4O)C3OC3OCC(O)(CO)C3O)C(O)C2O)C(O)C(O)C1O (centres undefined),"activity change, negative = viability loss",[1],-6.92% [at 9.23 µM]
same,"activity change, negative = cell killing",[2],-11.9% [at 9.23 µM]
COc1cc(C/C(=C/NC(C)=O)N(CC(=O)Cc2ccccc2)C(C)=O)cc2c1OCO2,Potency,[1],inactive
same,Potency,[2],inactive
Cc1c(CN(C)C(=O)/C=C/c2cnc3c(c2)CCC(=O)N3)oc2ccccc12,Potency,[1],inactive
same,Potency,[2],inactive
COc1ccc2c3c1O[C@H]1C[C@@H](O)C=C[C@@]31CCN(C)C2,Potency,[1],inactive
same,Potency,[2],inactive
CCCC(N[C@@H](C)C(=O)N1[C@H](C(=O)O)C[C@@H]2CCCC[C@@H]21)C(=O)OCC (some centres undefined),Potency,[1],inactive
same,Potency,[2],inactive
C[C@@H]1CC[C@H]2C(C)(C)[C@H](O)[C@H](O)C[C@]2(C)[C@@]12Cc1c(O)cc3c(c1O2)CNC3=O,Potency,[1],inactive
same,Potency,[2],inactive
C[C@]1(OC(=O)/C=C/c2ccccc2)C[C@H](O)[C@]2(O)C=CO[C@@H](O[C@@H]3O[C@H](CO)[C@@H](O)[C@H](O)[C@H]3O)C12 (some centres undefined),Potency,[1],inactive
same,Potency,[2],inactive
C[C@@H]1O[C@@H](OC[C@H]2O[C@@H](OCCc3ccccc3)[C@H](O)[C@@H](O)[C@@H]2O)[C@H](O)[C@H](O)[C@H]1O,Potency,[1],inactive
same,Potency,[2],inactive
C=C[C@@]1(C)CC(=O)C2[C@](C)(O1)[C@@H](OC(C)=O)[C@@H](O)[C@H]1C(C)(C)CCC[C@]21C (some centres undefined),"activity change, negative = viability loss",[1],1.01% [at 9.23 µM]
same,outcome,[2],inactive [at 9.23 µM]
CC(C)CC(=O)OC[C@H]1O[C@@](COC(=O)CC(C)C)(O[C@H]2O[C@H](CO)[C@@H](O)[C@H](O)[C@H]2O)[C@@H](OC(=O)CC(C)C)[C@@H]1OC(=O)CC(C)C,Potency,[1],inactive
same,Potency,[2],inactive
Cc1cc(O)cc(Oc2cc(C)c(C(=O)O)c(O)c2)c1,Potency,[1],inactive
same,Potency,[2],inactive
C=C1C[C@]23C[C@H]1CC[C@H]2[C@@]12C=C[C@H](O)[C@@](C)(C(=O)O1)[C@H]2[C@@H]3C(=O)O,Potency,[1],inactive
same,Potency,[2],inactive
COC(=O)[C@@H]1C2CC3c4[nH]c5ccccc5c4CCN3CC2CC[C@@H]1O (some centres undefined),Potency,[1],inactive
same,Potency,[2],inactive
O=C(/C=C/c1ccc(O)cc1)OC[C@]12O[C@H]1[C@@H](O)[C@@H]1C=CO[C@@H](O[C@@H]3O[C@H](CO)[C@@H](O)[C@H](O)[C@H]3O)[C@@H]12,Potency,[1],inactive
same,Potency,[2],inactive
C[C@H]1[C@H](C)CC[C@]2(C(=O)O)CC[C@]3(C(=O)O)C(=CCC4[C@@]5(C)CC[C@H](O[C@@H]6O[C@H](C)[C@@H](O)[C@H](O)[C@H]6O)C(C)(C)C5CC[C@]43C)[C@H]12 (some centres undefined),Potency,[1],inactive
same,Potency,[2],inactive
CC1(C)NC2N(C1=O)c1ccccc1C2(O)CC(C(=O)O)n1cnc2ccccc2c1=O (centres undefined),Potency,[1],inactive
same,Potency,[2],inactive
